Assay results from PubChem BioAssay AID588675 (Johns Hopkins Ion Channel Center, 2011).
The campaign covered roughly 310,000 compounds. About 1,900 (0.61%) were called active.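 The calls were made as follows: active = plate-corrected calcium response at least 3 library SD above typical, normal starting fluorescence, not activating the receptor alone; inactive = the rest.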 The entries come from a sample that favours actives as a whole.

Molecular target: Mas-related G-protein coupled receptor member X1 (Homo sapiens) (UniProt Q96LB2)
Sequence (Q96LB2 whole entry, looked up): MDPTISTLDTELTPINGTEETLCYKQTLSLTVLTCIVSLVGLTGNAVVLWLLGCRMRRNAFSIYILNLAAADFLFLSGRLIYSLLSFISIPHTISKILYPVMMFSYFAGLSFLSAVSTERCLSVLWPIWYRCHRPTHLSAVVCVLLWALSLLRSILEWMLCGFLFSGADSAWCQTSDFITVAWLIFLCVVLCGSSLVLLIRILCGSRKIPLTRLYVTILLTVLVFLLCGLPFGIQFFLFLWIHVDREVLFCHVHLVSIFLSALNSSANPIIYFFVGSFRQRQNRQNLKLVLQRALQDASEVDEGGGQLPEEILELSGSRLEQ
Experiment: positive allosteric modulators of MrgX1, primary screen, HEK293 cells, Fluo-4 calcium flux (AID 588675);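 also: compound read alongside a low EC10 to EC30 dose of BAM8-22 agonist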;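 as to B-score: peak minus trough fluorescence over baseline measured at the second addition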
Conditions: MrgX1-HEK293, Fluo-4 calcium flux, FDSS, at 10 µM; hits give high values

Structure (SMILES)	B-score
C=CCN1C(=O)C2(C(C(=O)OCC)=C(N)Oc3c2c(=O)oc2ccccc32)c2ccccc21 (stereo not given)	27.7 (active)
CC1CCCCN1Cc1cccnc1 (stereo not given)	inactive
COc1ccc(S(=O)(=O)NCc2ccc(C(=O)N3CCC4(CC3)OCCO4)cc2)cc1	inactive
c1ccc(CC2CCCCN2)cc1 (stereo not given)	inactive
CC[C@H]1CC2CN3CCc4c([nH]c5ccccc45)C(C(=O)OC)(C2)C13 (stereo not given in full)	13 (active)
CN(C)C(=O)Oc1ccc(OCc2cccc[n+]2C)cc1	inactive
O=C(COC(=O)c1ccccc1)Nc1ccc(Cl)cc1C(=O)c1ccccc1	inactive
Cc1ccc(-c2nn(CCC#N)cc2C(=O)O)cc1C	inactive
COC(=O)CN1C(=O)C2(C(C(=O)OC)=C(N)Oc3ccccc32)C2=C1CC(C)(C)CC2=O (stereo not given)	inactive
CCOc1cccc(=NC2CCCCC2)c2c(C)[nH]c(C)c12	inactive
O=Cc1cn(Cc2ccc(F)cc2Cl)c2ccccc12	inactive
CN1CCc2cc3c(cc2[C@H]1[C@@H]1OC(=O)c2c1ccc1c2OCO1)OCO3	inactive
CN(C)C(=O)Oc1ccc2c(c1)O/C(=C\c1ccccc1)C2=O	inactive
Cc1nc2ccccn2c1P(=S)(N1CCCCC1)N1CCCCC1	13.5 (active)
CCOC(=O)CC1=C(C(=O)OCC)C2(C(=O)N1)C(C(=O)OC)=C(N)Oc1ccccc12 (stereo not given)	inactive
